Data: PubChem BioAssay AID651725 (National Center for Advancing Translational Sciences (NCATS), 2012)
In all, about 360,000 compounds went through this assay and about 2,000 (0.56%) were called active. Inconclusive results (about 2%) are left out. Rule as the data show it: active = activity change below about -65%; inconclusive = mostly about -30% to -63%; inactive = weaker than that. Many of the other results were omitted from the sample, so actives are more common in it than they were.

biological target: Homeobox protein SIX1 (Homo sapiens) + Protein phosphatase EYA2 (Homo sapiens) (UniProt Q15475+O00167); assay: qHTS Assay for Inhibitors of the Six1/Eya2 Interaction; details: AlphaScreen GST-Six1/His-Eya2 binding, biochemical; active compounds read low
In short: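 AlphaScreen with GST-Six1 and His-Eya2 (5X mix: 250 nM and 500 nM), glutathione donor and nickel acceptor beads; buffer 50 mM Tris pH 8.0, 300 mM NaCl, 1 mM TCEP; 1 h at 37 C in the dark.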
% is scaled to controls: 0 for no effect and ±100 for the full control effect.

Homeobox protein SIX1 (Homo sapiens) + Protein phosphatase EYA2 (Homo sapiens), sequence (O00167 whole entry, looked up): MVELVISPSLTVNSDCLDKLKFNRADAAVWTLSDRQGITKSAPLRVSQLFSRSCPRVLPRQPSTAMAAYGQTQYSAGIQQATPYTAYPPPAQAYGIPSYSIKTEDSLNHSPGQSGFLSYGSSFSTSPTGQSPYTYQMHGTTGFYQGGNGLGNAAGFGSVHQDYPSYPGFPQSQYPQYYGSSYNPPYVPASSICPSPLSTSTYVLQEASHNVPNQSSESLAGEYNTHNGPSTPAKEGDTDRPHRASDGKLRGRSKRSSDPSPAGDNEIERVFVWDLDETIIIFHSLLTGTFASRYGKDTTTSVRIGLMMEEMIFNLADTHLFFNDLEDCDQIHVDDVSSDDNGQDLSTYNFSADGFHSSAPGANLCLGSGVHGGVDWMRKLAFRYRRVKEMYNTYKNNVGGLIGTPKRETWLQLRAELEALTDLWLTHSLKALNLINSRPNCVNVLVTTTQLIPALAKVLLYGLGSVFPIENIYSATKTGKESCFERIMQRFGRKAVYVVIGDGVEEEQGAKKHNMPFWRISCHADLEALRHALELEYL
Homeobox protein SIX1 (Homo sapiens) + Protein phosphatase EYA2 (Homo sapiens), sequence (Q15475 whole entry, looked up): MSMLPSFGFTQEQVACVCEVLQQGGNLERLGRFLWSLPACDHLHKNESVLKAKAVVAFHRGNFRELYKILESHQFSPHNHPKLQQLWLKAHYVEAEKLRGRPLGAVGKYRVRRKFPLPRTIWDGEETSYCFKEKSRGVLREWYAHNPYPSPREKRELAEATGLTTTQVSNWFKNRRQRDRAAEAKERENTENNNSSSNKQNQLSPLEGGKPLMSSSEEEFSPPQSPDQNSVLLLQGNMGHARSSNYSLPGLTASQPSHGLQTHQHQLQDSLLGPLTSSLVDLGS

Structure (SMILES) | activity change
O=C(Nc1ccccc1)Oc1cccc2cccnc12 | -91.9% (active)
CC(C)(C)OC(=O)NCCCCCNC(=O)c1nc[nH]c1C(=O)NCc1ccccc1 | -0.665% (inactive)
O=C(NCCCn1ccnc1)C(=O)NCC1OCCN1S(=O)(=O)c1cc(F)ccc1F (stereo not given) | -72.2% (active)
O=C(Oc1cccc(C(=S)N2CCOCC2)c1)c1cccc(Cl)c1 | -18.4% (inactive)
Cc1cc(Br)cn2c(Cc3ccccc3C(F)(F)F)c(C3CCCCC3)nc12 | 11.6% (inactive)
COc1ccc(N(CCC#N)S(=O)(=O)c2ccc(Cl)cc2)cc1 | 3.78% (inactive)
CCOC(=O)[C@]12CCCC=C1N(CCC1=CCCCC1)C(=O)[C@H](CC(=O)N1CCN(C(=O)c3ccco3)CC1)C2 | -5.37% (inactive)
CN(C)N=Nc1ccc2nc[nH]c2c1 | -72.7% (active)
CCOC(=O)[C@]12CCC=C1N(CCC1=CCCCC1)C(=O)[C@H](CC(=O)NCc1ccc(C)o1)C2 | -7.25% (inactive)
Cc1ccc(NC(=O)CSc2nn3c(=O)c(C)nnc3s2)cc1Cl | -81.7% (active)
CCOc1ccc(CN2CCN(Cc3ccon3)CC2CCO)cc1 (stereo not given) | 5.89% (inactive)
CCOC(=O)N1CCN(C(=O)COc2ccc3oc4c(c3c2)CCCC4)CC1 | -10.2% (inactive)
Nc1nonc1-n1nnc(C(=O)N/N=C/c2ccccc2O)c1CN1CCCC1 | -91.1% (active)
CCOC(=O)[C@]12CCCC=C1N(CCC1=CCCCC1)C(=O)[C@H](CC(=O)N1CCCCC1)C2 | -1.85% (inactive)
COC(=O)C[C@@H]1C=C[C@@H](NC(=O)c2ccc3c(c2)OCO3)[C@@H](CO)O1 | -3.63% (inactive)
CCCOc1ccc(Cc2c(O)nc(N)[nH]c2=O)cc1C | -5.12% (inactive)
CC(C)(C)C(=O)CSc1nc2ccccc2o1 | 10% (inactive)
Cc1cccc(-n2cnc(C(=O)NNC(=S)Nc3ccccc3)c2)n1 | -90.4% (active)
CCC(C(=O)NCc1ccccc1)n1c(Cc2cc(F)cc(F)c2)nc2ccccc21 (stereo not given) | -0.68% (inactive)
CSCCC(C(=O)NC(C)(C)C)n1c(-c2ccccc2)nc2ccccc21 (stereo not given) | 7.41% (inactive)
Cc1cc(NC(=O)c2cccc(N3C(=O)CCC3=O)c2)no1 | -70.6% (active)
CCN(CC(=O)Nc1ccc(NC(C)=O)cc1)C(=O)C1CC(=O)N(c2ccc3c(c2)OCCO3)C1 (stereo not given) | -0.253% (inactive)
CC1(C(=O)NCc2ccccc2)CSCC(=O)N1CCCN1CCOCC1 (stereo not given) | -1.18% (inactive)

Structure (SMILES) | activity change
CC(=NNC(=S)N1CCCCCC1)c1ccccn1 | -88.5% (active)
C[C@H]1CN([C@@H](C)CO)C(=O)CCCn2nncc2CO[C@@H]1CN(C)Cc1ccc(Oc2ccccc2)cc1 | 13.9% (inactive)
Cn1c(N)c(C(=O)COC(=O)COc2ccc(Cl)cc2)c(=O)n(C)c1=O | -10.5% (inactive)
CCN(CC(=O)NC1CCS(=O)(=O)C1)S(=O)(=O)c1ccccc1 (stereo not given) | 9.89% (inactive)
O=C1CCN(CCCc2ccccc2)CCN1CCO | -23.5% (inactive)
CC(C)(C)NC(=O)C(CCc1ccccc1)n1c(=O)c(-c2ccccc2)nc2ccccc21 (stereo not given) | 7.94% (inactive)
O=C(c1ncn2c1c(=O)[nH]c1ccccc12)N1CCc2ccccc2C1 | -3.9% (inactive)
COCCNC(=O)CCCn1c(=O)c2ccccc2n(Cc2cccc([N+](=O)[O-])c2)c1=O | 4.87% (inactive)
CC(=O)N1Cc2cc(C(=O)NCc3cccc(F)c3)nc(-c3cccc(C4=CCCCC4)c3)c2[C@H]1CCO | 0.697% (inactive)
C[C@H]1COc2cc(N3CCSCC3)ccc2S(=O)(=O)N1 | 3.55% (inactive)
COC(=O)[C@@]12C[C@@H](CC(=O)N3CCC(c4ccccc4)CC3)C(=O)N(Cc3ccccc3)C1=CCC(C)(C)C2 | -15.9% (inactive)
NCCCCCC(=O)N/N=C/c1ccc2nccnc2c1 | 4.58% (inactive)
Cc1ccc(S(=O)(=O)c2cc3c(=O)n4cccc(C)c4nc3n(CCc3ccccc3)c2=N)cc1C | 0.223% (inactive)
Cc1ccc(S(=O)(=O)n2oc(=O)c(C3CCCCC3)c2N)cc1 | -78.3% (active)
Cc1nc(N=C(N)N)nc2c(C)cccc12 | -72.7% (active)
CCOc1cc(N2CCOCC2)c(OCC)cc1NC(=O)COc1cccc2cccnc12 | -66.8% (active)
COc1ccc(/C=N/Nc2ncnc3sc4c(c23)CCCC4)cc1O | -78.1% (active)
C=CCOCCN(C)C1=NS(=O)(=O)c2ccccc21 | -3.42% (inactive)
CC1(C)OC(=O)C2=C(C[C@@H](C3CC3)O[C@H]2CCc2cccc(Cl)c2)O1 | 7.67% (inactive)
COc1cc(/C=N/NC(=O)c2cccnc2)ccc1OC(=O)c1cccc(Br)c1 | -6.91% (inactive)
Cc1cccc(NS(=O)(=O)c2ccc(C)c(C(=O)NCc3cccnc3)c2)c1 | -0.175% (inactive)
O=C(NCc1ccccn1)c1cnc2sccn2c1=O | -1.07% (inactive)
O=C(COc1ccccc1)Nc1nonc1NC(=O)COc1ccccc1 | -6.13% (inactive)

Structure (SMILES) | activity change
COc1ccccc1NC(=O)COC(=O)COc1ccccc1F | 6.13% (inactive)
O=C(NCc1ccccc1Cl)C1CCC(CNc2c(N3CCCCC3)c(=O)c2=O)CC1 (stereo not given) | 5.37% (inactive)
CCCCc1c(-c2ccc(Br)cc2)ncn1CCc1ccccc1OC | -13.5% (inactive)
CCOC(=O)[C@]12CCCC=C1N(CCC1=CCCCC1)C(=O)[C@H](CC(=O)NCCCOC)C2 | -3.1% (inactive)
CO[C@@H]1CN(C)C(=O)c2cc(NC(=O)C3CC3)ccc2OC[C@H](C)N(C(=O)CN2CCOCC2)C[C@@H]1C | -0.378% (inactive)
Nc1nnnn1/N=C/c1cc([N+](=O)[O-])ccc1O | -65.9% (active)
CCCCOCCCNC(=O)C[C@@H]1C[C@@]2(C(=O)OC)CCCCC=C2N(CCC2=CCCCC2)C1=O | -2.51% (inactive)
O=C(Oc1ccc(F)cc1)N1CCOCC1 | -1.89% (inactive)
COc1ccc(COC[C@H](CC(C)C)N2CCN(C(=O)c3cccc(C(F)(F)F)c3)CCC2=O)cc1 | 9.97% (inactive)
Oc1ccc2ccccc2c1N=Nc1nccs1 | -81.4% (active)
COc1ccc(N2c3ccccc3CN(Cc3ccccc3)[C@@H](C)[C@H]2Cc2ccc(-c3ccccc3)cc2)cc1 | -12.3% (inactive)
COc1ccc(NC(=O)CCNC(=O)Cn2cnc3sc4c(c3c2=O)CCCC4)cc1OC | -2.73% (inactive)
Cc1ccccc1CN1C(=O)CSCC1(C)C(=O)Nc1c(C)cccc1C (stereo not given) | -3.18% (inactive)
COC(=O)[C@]12CCCCC=C1N(Cc1ccc3c(c1)OCO3)C(=O)[C@H](CC(=O)N1CCOCC1)C2 | 7.68% (inactive)
Cc1cccc(N(C(=O)c2ccc(CN3CCOCC3)o2)C(C(=O)NC2CCCCC2)c2ccc(F)cc2)c1 (stereo not given) | 0% (inactive)
O=C1c2ccccc2C(=O)N1CCCc1nc(-c2ccccc2)no1 | 1.31% (inactive)
COC(=O)C[C@H]1C=C[C@H](NC(=O)c2ccc(F)cc2)[C@@H](CO)O1 | 7.11% (inactive)
Brc1ccccc1/C=N/Nc1nc2ccccc2o1 | -4.05% (inactive)
CC1(C)NC(=O)N(CC(=O)Nc2ccc(-c3ccccc3)cc2)C1=O | 5.24% (inactive)
CCC(C)CN1C(=O)CSCC1(C)C(=O)NCc1ccccc1 (stereo not given) | 7.26% (inactive)
CCN(CC(=O)NC1CCS(=O)(=O)C1)c1nc(-c2cccnc2)nc2ccccc12 (stereo not given) | 5.63% (inactive)
CC(C)C[C@H]1CNC(=O)C(=O)N1C[C@@H]1CCCN1C[C@H](Cc1ccccc1)N1C[C@H](CC(C)C)N(CC2CCCCCC2)C(=O)C1=O | -1.64% (inactive)
O=C(CCCO)N/N=C/c1cc(Br)ccc1O | -68.6% (active)

Structure (SMILES) | activity change
Cn1c(N)c(C(=O)COC(=O)c2ccc3ccccc3c2)c(=O)n(C)c1=O | -0.607% (inactive)
FC(F)(F)c1cccc(-c2nc3ccccc3n2C(c2ccccc2)c2nc3ccccc3[nH]2)c1 (stereo not given) | -13.3% (inactive)
O=C(Oc1ccc(C(=S)N2CCOCC2)cc1)c1ccc(F)cc1 | -91.7% (active)
O=C(CNC(=O)c1cccnc1)N/N=C/c1cc(Br)c(O)c(Br)c1 | -6.06% (inactive)
CCC(=O)Nc1ccc(C(=O)CSc2nnc(CNc3ccc(Cl)cc3)o2)cc1OC | -0.882% (inactive)
Cn1c(CNc2nc(-c3ccccc3)cs2)nnc1SCC(=O)c1ccccc1 | -73.7% (active)
CCC(C(=O)NC(C)(C)C)n1c(-c2ccccc2)nc2ccccc21 (stereo not given) | 2.19% (inactive)
COc1cc(C=C(OC(C)=O)c2ccc3c(c2)OCO3)cc(OC)c1OC | -21% (inactive)
Cc1nn(Cc2ccccc2Cl)c(C)c1NC(=O)Cn1nc([N+](=O)[O-])c(Cl)c1C | -0.78% (inactive)
CC(=O)N1CCCc2cc(S(=O)(=O)N3CCCC(C(=O)N4CCN(c5cccc(Cl)c5)CC4)C3)ccc21 (stereo not given) | -12.9% (inactive)
CC(C)C1Cc2[nH][nH]c(=O)c2C(c2ccc(Cl)cc2)O1 (stereo not given) | -11.7% (inactive)
CCC(NC(=O)c1ccccc1NC(=O)c1ccccc1)C(=O)NNC(=O)CSc1nc2ccccc2o1 (stereo not given) | -24.4% (inactive)
CCn1c(/C=N/NC(=O)c2ccc(OC)cc2)nc2ccccc21 | -12.5% (inactive)
Cc1ccc(S(=O)(=O)N2[C@@H](Cc3ccccc3)CO[C@H]2CC(=O)OCc2ccccc2)cc1 | -3.63% (inactive)
CCOc1cc(N2CCOCC2)c(OCC)cc1NC(=O)COC(=O)[C@H](Cc1c[nH]c2ccccc12)NC(C)=O | 0.0588% (inactive)
Cc1c(N=Nc2ccc(N(C)C)cc2)c(=O)n(-c2ccccc2)n1C | -7.33% (inactive)
CCCNC(=O)C[C@@H]1CC[C@@H]2[C@H](COC[C@H](O)CN2C(=O)c2cc(Cl)cc(Cl)c2)O1 | 9.3% (inactive)
Cc1cc(NC(=O)[C@H](C)NC(=O)c2ccco2)ccc1Br | 0.811% (inactive)
O=c1ccc2c(-c3ccccc3S(=O)(=O)O)c3ccc(O)c(O)c3oc-2c1O | -87.1% (active)
Cc1ccc2cccc([N+](=O)[O-])c2n1 | -20.1% (inactive)
Cc1cc(F)ccc1S(=O)(=O)N1CCCOC1CNC(=O)C(=O)NCCC1=CCCCC1 (stereo not given) | 6.61% (inactive)
